Source: PubChem (The Scripps Research Institute Molecular Screening Center)
Hits are enriched below; roughly 2.6% of the tested compounds scored in any of these assays.
KLF5 inh = kruppel-like factor 5 inhibition | DLD-1 KLF5 promoter-luciferase reporter, luminescence | inhibition, % at 5 µM | 290,000 tested, 0.23% active | AID 1700;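 active = inhibition above a per-plate limit of that plate's mean compound inhibition plus 3 SD, cut at about 60% in these data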;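 also: higher means less KLF5 promoter-driven luciferase light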
IEC-6 cytotox = kills IEC-6 intestinal cells in KLF5 counter-screen; IEC-6 cytotoxicity, luminescence viability; AID 1825; 290,000 tested, 0.78% active; inhibition, % at 5 µM
GPR7 antagonist = antagonists of human GPR7 (neuropeptides B/W receptor 1) | inhibition, % at 4.4 µM | 290,000 tested, 1.1% active | GPR7-expressing cells, fluorescence antagonist assay; in the data active = inhibition above about 16%, passing the limit was not always enough;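 also: cells stimulated with the agonist NPW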
Target sequence (P48145 whole entry, looked up): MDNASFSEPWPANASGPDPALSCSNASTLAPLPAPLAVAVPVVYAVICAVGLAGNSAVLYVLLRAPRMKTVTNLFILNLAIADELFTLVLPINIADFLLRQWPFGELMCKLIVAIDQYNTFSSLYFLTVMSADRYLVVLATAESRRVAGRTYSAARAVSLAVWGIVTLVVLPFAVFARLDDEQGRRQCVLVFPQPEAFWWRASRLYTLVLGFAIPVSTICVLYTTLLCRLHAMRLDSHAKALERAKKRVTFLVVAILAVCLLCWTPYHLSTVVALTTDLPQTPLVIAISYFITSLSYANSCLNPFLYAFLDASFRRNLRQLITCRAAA
Ba/F3 V617F tox = reduce viability of Ba/F3 cells dependent on JAK2V617F; Ba/F3 EpoR-JAK2V617F viability, ATP luminescence; inhibition, % at 5.6 µM; 220,000 tested, 1.1% active;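 active = inhibition above the campaign mean plus 3 SD over all tested compounds, cut at about 24% in these data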;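 also: cytokine-independent growth of Ba/F3 cells driven by EpoR plus mutant JAK2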
FID counter = displaces DNA intercalator in HCV helicase counter-screen; DNA fluorescent intercalator displacement, fluorescence; 290,000 tested, 0.17% active; inhibition, % at 7.9 µM; in the data active = inhibition above about 37%;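 also: higher means more ethidium bromide displaced from hairpin DNA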
BaF3 parental = parental Ba/F3 viability inhibition as JAK2V617F counter-screen | 220,000 tested, 1.1% active | CellTiter-Glo ATP luminescence | inhibition, % at 5.6 µM | AID 1486;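 active = inhibition above a per-campaign cutoff, the mean inhibition of all tested compounds plus 3 SD, cut at about 27% in these data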
IEC-6 tox confirm = confirmation of cytotoxic compounds in rat IEC-6 intestinal epithelial cells. shares compounds with IEC-6 cytotox. IEC-6 rat intestinal epithelial viability, luminescence. inhibition, % at 5 µM. 1,900 tested, 63% active
Hits are given with their value; - = inactive; . = no result shown. Rule as the data show it, unless noted: active = inhibition above about 22%; inactive = the rest.

SMILES | KLF5 inh | IEC-6 cytotox | GPR7 antagonist | Ba/F3 V617F tox | FID counter | BaF3 parental | IEC-6 tox confirm
Cc1ccc(-n2ncc(C(=O)Nc3cc(Cl)ccc3Cl)c2C2CCNCC2)cc1 | - | - | - | - | - | - | .
COc1ccc(NS(=O)(=O)c2cc(C(=O)N3CCN(C(C)=O)CC3)ccc2Cl)cc1 | - | - | - | - | - | - | .
Cc1nn(CC(=O)N2CC(=O)Nc3ccccc32)c(C)c1[N+](=O)[O-] | - | - | - | - | - | - | .
Cc1cccnc1Nc1nc(-c2ccccn2)cs1 | - | 84 | - | 89 | - | 77 | 88
COc1ccc(N/C=C2\C(=O)c3c(sc(C)c3C)N(C)S2(=O)=O)cc1 | - | - | - | - | - | - | .
CCn1ncc(C2=NOC(C(=O)NCc3ccc(Cl)cc3)C2)c1C (configuration not stated) | - | 83 | - | - | - | - | 51
CCn1cc2nc(SCC(=O)Nc3ccc(OC)cc3OC)n(Cc3ccc(OC)cc3)c(=O)c2n1 | - | 62 | - | . | - | . | 42
O=C(Nc1ccc(Br)cn1)c1ccc(Br)s1 | - | 28 | - | . | - | . | -
Cc1cccc(NC(=O)c2ccc([N+](=O)[O-])o2)c1C | - | 34 | - | - | - | - | 23
Cc1nnc(N/N=C/c2ccc(-c3ccc(Br)cc3)o2)n1N | - | 37 | - | - | - | - | -
COC(=O)c1ccc(N2CCOCC2)c(NC(=O)c2ccc3c(c2)OCO3)c1 | - | - | - | . | - | . | .
O=C(c1ccc(CS(=O)c2ccccc2Cl)o1)N1CCN(c2ccccn2)CC1 (configuration not stated) | - | 56.4 | - | . | - | . | 44.8
O=C(CCC(=O)N1CCOc2ccccc21)NCc1cccnc1 | - | - | - | . | - | . | .
COc1ccccc1C(=O)Nc1nnc(CCc2ccccc2)s1 | - | 44 | - | . | - | . | 56
CC1CC[C@@]2(OC1)O[C@H]1CC3[C@@H]4C[C@@H](O)[C@@]5(O)C[C@@H](O)[C@H](O)C[C@]5(C)[C@H]4CC[C@]3(C)[C@H]1[C@@H]2C (some centres not stated) | - | - | - | . | - | . | .
COc1ccccc1NNC(=O)C(O)(c1ccccc1)c1ccccc1 | - | - | - | - | - | - | .
Cc1ccc(C)c(Cn2c(C(=O)OC(C)C)cc3c2ccn3C)c1 | - | 29 | - | - | - | - | -
CC(C)C(=O)NC(=S)Nc1ccccc1C(=O)Nc1ccccc1 | - | - | - | - | - | - | .
COc1cccc(C(=O)N2CCN(Cc3ccco3)CC2)c1OC | - | - | - | - | - | - | .
CCCCC(CC)Cn1c(O)c(/C=C2\C=NN=C2c2ccccc2)sc1=S (configuration not stated) | - | - | - | - | - | - | .
COc1cc(C(=O)O)ccc1OCc1c(C)noc1C | - | - | - | - | - | - | .
NCCNc1ccc(C(=O)N2c3ccccc3Sc3ccccc32)cc1[N+](=O)[O-] | - | 35 | - | . | - | . | 24
O=C(COC(=O)CCc1ccc(S(=O)(=O)N2CCCCC2)cc1)Nc1cccc2ccccc12 | - | - | - | - | - | - | .
Cc1cccc(N2CCN(C(=O)c3cc(S(=O)(=O)N4CCCC4)cn3C)CC2)c1C | - | 52.1 | - | . | - | . | -
C1CCC(c2nn3c(-c4n[nH]c5c4CCC5)nnc3s2)CC1 | - | - | - | - | - | - | .
SMILES | KLF5 inh | IEC-6 cytotox | GPR7 antagonist | Ba/F3 V617F tox | FID counter | BaF3 parental | IEC-6 tox confirm
COC(=O)Cn1c2c(c3cc(C)ccc31)CCCC2NC(C)c1ccccc1 (configuration not stated) | - | - | - | - | - | - | .
CCOc1ccc(C(=O)NC(=S)Nc2cccc(S(=O)(=O)NC3=NCCC3)c2)cc1 | - | 65 | - | 72 | - | 79 | 46
COc1cc(C(=O)NCCOc2cc(C)cc(C)c2)cc(OC)c1OC | - | 62 | - | . | - | . | 42
CC1CC(C)CN(C(=O)CCCn2c(=O)c3cccn3c3cccnc32)C1 (configuration not stated) | - | - | - | . | - | . | .
O=C(Nc1ccccc1)C1CCN(C(=O)c2ccccc2)CC1 | - | - | - | - | - | - | .
C/C(=N\NC(=O)Cc1ccc(Cl)cc1)c1ccccc1O | - | 28.3 | - | . | - | . | 29.0
CCc1ccc(N(C(=O)c2ccco2)C(C(=O)NC2CCCC2)c2cccnc2)cc1 (configuration not stated) | - | - | - | . | - | . | .
COc1ccc(-c2cc(C(=O)O)nc3ccc4ccccc4c23)cc1OC | - | - | - | - | - | - | .
COc1ccccc1-c1nnc(Nc2nc3c(OC)cccc3s2)o1 | - | 69 | - | 72 | - | 76 | 73
O=C(NNC(=O)C12CC3CC(CC(C3)C1)C2)c1ccccn1 | - | 22 | - | - | - | - | 39
CN(Cc1ccccc1)c1nc2c(c(=O)[nH]c(=O)n2C)n1Cc1ccccc1F | - | - | - | . | - | . | .
CC1(C)Cc2c(sc3ncnc(NNC(=S)NCc4ccccc4)c23)CO1 | - | 76 | - | 73 | - | 80 | -
COCCNC(=O)C(c1ccc(Cl)cc1)N(CCOC)C(=O)CCC(=O)Nc1nccs1 (configuration not stated) | - | - | - | - | - | - | .
O=C(C1=NN[C@@H]2C(=O)N(c3ccccc3C(F)(F)F)C(=O)[C@H]12)c1ccc2ccccc2n1 | - | 71 | - | 76 | - | 54 | -
COc1ccccc1C(=O)Nc1nc2ccccc2s1 | - | 29 | - | . | - | . | 28
Cc1cccc(NC(=O)CN2C(=O)N/C(=C\c3ccc(N4CCOCC4)cc3)C2=O)c1 | - | - | - | - | - | - | .
CC1=Nc2ccccc2/C1=C/c1sc(=N)n(-c2nccs2)c1O | - | 27 | - | - | - | - | 41
CC1=C(C(=O)OC2CCCC(C)C2)C(c2ccccc2)NC(=O)N1 (configuration not stated) | - | - | - | . | - | . | .
COc1ccc(CC(=O)N2CCc3ccccc32)cc1 | - | - | - | - | - | - | .
CC(C)CC(=O)N1CCN(Cc2ccc3ccccc3c2)CC1 | - | - | - | . | - | . | .
O=C(Nc1nc2c(F)cccc2s1)c1ccc([N+](=O)[O-])o1 | - | 40 | - | . | - | . | -
Cc1ccccc1CN(C)Cc1cc(=O)oc2c(C)c(C)ccc12 | - | 28 | - | . | - | . | -
N#CC1(P(=O)(c2ccccc2)c2ccccc2)CC1 | - | - | - | - | - | - | .
Cc1ccc(Cn2nnnc2CN2CCC(c3nc4ccc(Cl)cc4[nH]3)CC2)cc1 | - | 88.4 | - | 91.9 | - | 82.3 | 54.4
COc1ccc(-c2[nH]ncc2/C=C(/C#N)C(=O)NC2CCCCC2)cc1 | - | - | - | - | - | - | .
SMILES | KLF5 inh | IEC-6 cytotox | GPR7 antagonist | Ba/F3 V617F tox | FID counter | BaF3 parental | IEC-6 tox confirm
O=C(OCC(=O)N1CCCC1)c1ccc(OC(F)(F)F)cc1 | - | - | - | - | - | - | .
O=C(c1ccco1)c1coc2c1cc(O)c1ccccc12 | - | 25.4 | - | - | - | - | -
COc1ccc(N2CCCC2)c(NC(=O)c2ccc([N+](=O)[O-])o2)c1 | - | 33 | - | . | - | . | -
CCCOc1ccc(S(=O)(=O)n2cc(F)c(=O)[nH]c2=O)cc1 | - | 44 | - | . | - | . | -
COc1ccc(/C=N/NC(=O)c2[nH]c3ccc(Cl)cc3c2-c2ccccc2)c(C(=O)O)c1OC | - | 88 | - | . | - | . | -
O=C(CSc1nc2ccccc2c(=O)[nH]1)Nc1ccccc1C(F)(F)F | - | 29 | - | . | - | . | -
CN1CCc2cc3c(c4c2[C@H]1[C@H](O)c1ccccc1-4)OCO3 | - | 44 | - | 65 | 97 | 65 | -
